Measurements: the supplement of paper PMC8728848
The sample as a whole holds a higher share of the strongest signals than the screen did.

Experiments:
Test in all cases: glycan array binding signal (z-score within array); higher = stronger binding
Details in all cases: glycan notation: IUPAC condensed, linker removed
[1] = biological target: Gal(b1-4)GlcNAc(b1-3)Gal(b1-4)GlcNAc(b1-3)[Gal(b1-4)GlcNAc(b1-3)Gal(b1-4)GlcNAc(b1-6)]GalNAc
Summary of the method: (§1)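 The binding signal is a Z-score computed within each array and averaged over linkers. Arrays of the same protein sequence at different concentrations or buffers were also averaged together. Data originate from 3228 arrays in the Consortium for Functional Glycomics database, kept only where the protein sequence was available.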

Gal6S(b1-4)Glc = biological target: Gal6S(b1-4)Glc
Summary of the method: as §1

[2] = biological target: GalNAc(a1-3)GalNAc(b1-3)Gal(a1-4)Gal(b1-4)Glc
Summary of the method: as §1

GalNAc(b1-4)GlcNAc = biological target: GalNAc(b1-4)GlcNAc
Summary of the method: as §1

GlcA(b1-3)Gal = biological target: GlcA(b1-3)Gal
Summary of the method: as §1

GlcA(b1-6)Gal = biological target: GlcA(b1-6)Gal
Summary of the method: as §1

[3] = biological target: GlcNAc(b1-3)Gal(b1-4)GlcNAc(b1-3)Gal(b1-4)GlcNAc(b1-3)Gal(b1-4)GlcNAc(b1-2)[GlcNAc(b1-3)Gal(b1-4)GlcNAc(b1-3)Gal(b1-4)GlcNAc(b1-3)Gal(b1-4)GlcNAc(b1-6)]Man(a1-6)[GlcNAc(b1-3)Gal(b1-4)GlcNAc(b1-3)Gal(b1-4)GlcNAc(b1-3)Gal(b1-4)GlcNAc(b1-2)Man(a1-3)]Man(b1-4)GlcNAc(b1-4)[Fuc(a1-6)]GlcNAc
Summary of the method: as §1

[4] = biological target: GlcNAc(b1-3)Gal(b1-4)GlcNAc(b1-3)Gal(b1-4)GlcNAc(b1-3)Gal(b1-4)GlcNAc(b1-3)Gal(b1-4)GlcNAc(b1-2)Man(a1-3)[GlcNAc(b1-3)Gal(b1-4)GlcNAc(b1-3)Gal(b1-4)GlcNAc(b1-3)Gal(b1-4)GlcNAc(b1-3)Gal(b1-4)GlcNAc(b1-2)Man(a1-6)]Man(b1-4)GlcNAc(b1-4)[Fuc(a1-6)]GlcNAc
Summary of the method: as §1

Kdn(a2-3)Gal(b1-4)Glc = biological target: Kdn(a2-3)Gal(b1-4)Glc
Summary of the method: as §1

[5] = biological target: Man(a1-2)Man(a1-2)Man(a1-3)Man
Summary of the method: as §1

[6] = biological target: Man(a1-2)Man(a1-3)[Man(a1-2)Man(a1-6)]Man(a1-6)[Man(a1-2)Man(a1-2)Man(a1-3)]Man(b1-4)GlcNAc(b1-4)GlcNAc
Summary of the method: as §1

Man(a1-3)[Man(a1-6)]Man = biological target: Man(a1-3)[Man(a1-6)]Man
Summary of the method: as §1

[7] = biological target: Neu5Ac(a2-3)Gal(b1-3)GlcNAc(b1-6)GalNAc
Summary of the method: as §1

[8] = biological target: Neu5Ac(a2-3)Gal(b1-4)GlcNAc(b1-3)Gal(b1-4)GlcNAc(b1-2)Man(a1-3)[Neu5Ac(a2-3)Gal(b1-4)GlcNAc(b1-3)Gal(b1-4)GlcNAc(b1-2)Man(a1-6)]Man(b1-4)GlcNAc(b1-4)GlcNAc
Summary of the method: as §1

[9] = biological target: Neu5Ac(a2-3)Gal(b1-4)GlcNAc(b1-6)[Neu5Ac(a2-3)Gal(b1-3)]GalNAc
Summary of the method: as §1

[10] = biological target: Neu5Ac(a2-6)Gal(b1-3)GlcNAc(b1-3)[Gal(b1-4)GlcNAc(b1-6)]Gal(b1-4)Glc
Summary of the method: as §1

Neu5Ac(a2-6)Gal(b1-4)Glc = biological target: Neu5Ac(a2-6)Gal(b1-4)Glc
Summary of the method: as §1

[11] = biological target: Neu5Ac(a2-6)Gal(b1-4)GlcNAc(b1-2)Man(a1-3)Man(b1-4)GlcNAc(b1-4)GlcNAc
Summary of the method: as §1

[12] = biological target: Neu5Ac(a2-6)Gal(b1-4)GlcNAc(b1-2)[Neu5Ac(a2-6)Gal(b1-4)GlcNAc(b1-4)]Man(a1-3)[GlcNAc(b1-4)][Neu5Ac(a2-6)Gal(b1-4)GlcNAc(b1-4)Man(a1-6)]Man(b1-4)GlcNAc(b1-4)GlcNAc
Summary of the method: as §1

[13] = biological target: Neu5Ac(a2-6)Gal(b1-4)GlcNAc(b1-6)[Gal(b1-3)GlcNAc(b1-3)]Gal(b1-4)Glc
Summary of the method: as §1

[14] = biological target: Neu5Ac(a2-6)GalNAc(b1-4)GlcNAc6S
Summary of the method: as §1

[15] = biological target: Neu5Ac(a2-8)Neu5Ac(a2-3)Gal(b1-3)GalNAc(b1-4)[Neu5Ac(a2-3)]Gal(b1-4)Glc
Summary of the method: as §1

[16] = biological target: Neu5Ac(a2-8)Neu5Ac(a2-3)[GalNAc(b1-4)]Gal(b1-4)Glc
Summary of the method: as §1

[17] = biological target: Neu5Ac(a2-8)Neu5Ac(a2-8)Neu5Ac(a2-3)[GalNAc(b1-4)]Gal(b1-4)Glc
Summary of the method: as §1

[18] = biological target: Neu5Gc(a2-3)Gal(b1-4)GlcNAc(b1-3)Gal(b1-4)GlcNAc(b1-2)Man(a1-3)[Neu5Gc(a2-3)Gal(b1-4)GlcNAc(b1-3)Gal(b1-4)GlcNAc(b1-2)Man(a1-6)]Man(b1-4)GlcNAc(b1-4)GlcNAc
Summary of the method: as §1

[19] = biological target: Neu5Gc(a2-6)Gal(b1-4)GlcNAc
Summary of the method: as §1

[20] = biological target: Neu5Gc(a2-8)Neu5Gc(a2-3)Gal(b1-4)GlcNAc(b1-3)Gal(b1-4)GlcNAc
Summary of the method: as §1

[21] = biological target: Neu5Gc(b2-6)Gal(b1-4)GlcNAc
Summary of the method: as §1

B1: a L Fucosidase (Streptosporangium roseum), D2B1P1_STRRD (protein)
chain: MRRKLLLVPAVGLLVIGSIFATQPVASADTPPVYEPTVESLNSHPVPQWFNDDKFGIFIHWGAYSVPAWGPRGSYAEWYGNYMNAGGSATNAHHKATYGQDFNYDAFLQQWKAEKFDPADWVKLFKDAGAKYFVLTSKHHEGMALWDSKSSGRDSVDLGPGRDLAKELFDAARKDEAKLKAGFYYSLYEWYNPAYTGRPATNPYTGAEIPYTGAPGGGDYVKDYMLPQMRELIDGYDPDIIWCDGQWEKPASYWNTAGVIADYYNKALNSGKEVAVANRCKIQSGNLDSPELDFQTPEYTVKPDIDPVKWESSRGIAHSYGYNQNEPEEDHLTSDQLVDSLVDIVSKNGNLLLDIGPKADGTIPEIQRQRLLDIGAWLKANGEAIYGTTYWNRAEEKGGPDDVRYTAKDATLYATALKWPGEQLTLGADLPVDHSTRITMLGSGARLSWSRDEQGRVVVNTPQEAGKHAYVFKIETPGVRSLLRTSSSLAKEIAPGRTISGELTVTNPGKRHTPATKLSLTVPQGWTATLGAPRVRPLGPGESVKVPISVSAPEGVAPAPYTLGLYQRTGRMGTTTALPLTVNRPNLSLGKPATQKSTGYDAPASRAVDGNTGGDWSAGSTTHTAEPEKQAWWQVDLGASARLDSVDVWNRLDCCADRLKDFWVMASDQPFTTDDLDQARTAPGVTAVHVGEQAGSPSKVKLPEGTRGRYVRIQLASPSNPLSLAEVQVRGSMARPNLSLGKPATQKSTGYDAPASRAVDGNTGGDWSAGSTTHTAEPEKQAWWQVDLGASARLDSVDVWNRLDCCADRLKDFWVMASDQPFTTDDLDQARTAPGVTAVHVGEQAGSPSKVKLPEGTRGRYVRIQLASPSNPLSLAEVQVRLEHHHHHHS
[1]
  glycan array binding signal (z-score): -0.245
Gal6S(b1-4)Glc
  glycan array binding signal (z-score): -0.356
[2]
  glycan array binding signal (z-score): -0.338
GalNAc(b1-4)GlcNAc
  glycan array binding signal (z-score): -0.528
GlcA(b1-3)Gal
  glycan array binding signal (z-score): -0.445
GlcA(b1-6)Gal
  glycan array binding signal (z-score): -0.444
[3]
  glycan array binding signal (z-score): -0.512
[4]
  glycan array binding signal (z-score): 1.09
Kdn(a2-3)Gal(b1-4)Glc
  glycan array binding signal (z-score): -0.16
[5]
  glycan array binding signal (z-score): -0.582
[6]
  glycan array binding signal (z-score): -0.104
Man(a1-3)[Man(a1-6)]Man
  glycan array binding signal (z-score): 0.008
[7]
  glycan array binding signal (z-score): -0.493
[8]
  glycan array binding signal (z-score): 0.456
[9]
  glycan array binding signal (z-score): -0.417
[10]
  glycan array binding signal (z-score): -0.585
Neu5Ac(a2-6)Gal(b1-4)Glc
  glycan array binding signal (z-score): -0.462
[11]
  glycan array binding signal (z-score): -0.533
[12]
  glycan array binding signal (z-score): -0.202
[13]
  glycan array binding signal (z-score): -0.507
[14]
  glycan array binding signal (z-score): -0.481
[15]
  glycan array binding signal (z-score): -0.521
[16]
  glycan array binding signal (z-score): -0.558
[17]
  glycan array binding signal (z-score): -0.388
[18]
  glycan array binding signal (z-score): 0.548
[19]
  glycan array binding signal (z-score): -0.317
[20]
  glycan array binding signal (z-score): -0.268
[21]
  glycan array binding signal (z-score): -0.474
